Consider ten compounds from PubChem BioAssay (NCI).

Experiment [1] is described as follows: NCI Yeast Anticancer Drug Screen. Data for the rad50 strain (AID 155).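 Note: 0% = growth of vehicle-only cultures of the same strain.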 The following applies: S. cerevisiae rad50 strain growth inhibition, hits give high values. The method in brief:
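Readout: growth inhibition relative to vehicle-treated cultures. Compound exposure was carried out in a genetically defined yeast strain deficient in DNA damage repair.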

Experiment [2] in a line: NCI Yeast Anticancer Drug Screen. Data for the mec2-1 strain (AID 157). The following applies: S. cerevisiae mec2-1 strain, hits give high values. The method, boiled down:
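Using mec2-1 yeast: add compound, measure growth, express inhibition versus vehicle-treated cultures.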

The nature of experiment [3]: NCI Yeast Anticancer Drug Screen. Data for the sgs1 mgt1 strain (AID 161).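 Note: 0% = growth of cultures given vehicle only.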 The following applies: S. cerevisiae sgs1 mgt1 strain, hits give high values. The method in brief:
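Percent growth inhibition was derived by comparing compound-exposed mutant yeast with vehicle-exposed cultures. The strain carries alterations in DNA damage repair.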

Experiment [4] can be described thus: NCI Yeast Anticancer Drug Screen. Data for the cln2 rad14 strain (AID 165).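 Note: 0% = growth equal to vehicle treated cultures.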 The following applies: S. cerevisiae cln2 rad14 strain, hits give high values. The method, boiled down:
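Yeast strain cln2 rad14, bearing defects in cell cycle control and DNA repair, serves as the test system; values reflect growth inhibition compared with vehicle.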

The nature of experiment [5]: NCI Yeast Anticancer Drug Screen. Data for the bub3 strain (AID 167). The following applies: S. cerevisiae bub3 mutant strain, hits give high values. The method in brief:
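Readout: yeast growth inhibition, expressed relative to vehicle-only wells. The test organism is a mutant strain from a panel with lesions in DNA repair or checkpoint genes.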

A short description of experiment [6]: NCI Yeast Anticancer Drug Screen. Data for the mlh1 rad18 strain (AID 175). The following applies: S. cerevisiae mlh1 rad18 strain growth inhibition, hits give high values. The method, boiled down: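 Steps: expose repair-defective yeast to compound; measure growth; express inhibition against vehicle-treated controls.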
Where [7] appears, read: at 5.0 µM (retest, dose inferred, filed as 0.5).
Setting [8] is: at 50.0 µM (retest, dose inferred, filed as 5.0).

Each structure is given as a SMILES string. About 79,000 compounds went through this panel and 15% of them were active in at least one assay; those are over-represented in the sample as a whole. Unmarked numbers belong to inactive results. Active and inactive are the calls of the source. Cut-off read from the data, not from the text of the source: active = growth inhibition above about 70%; inactive = the rest.

`CCOC(=O)N1C=C(C(=O)OC)C(c2ccccc2)C(C(=O)OC)=C1`: the growth inhibition in experiment [1] (setting [7]) is 4%; in experiment [1] (setting [8]), 6%; in experiment [1] (at 50.0 µM), -15.2%; in experiment [2] (setting [7]), 0%; in experiment [2] (setting [8]), 20%; in experiment [2] (at 50.0 µM), -9.35%. The growth inhibition in experiment [3] (setting [7]) is 5%; in experiment [3] (setting [8]), 14%; in experiment [3] (at 50.0 µM), -6.3%; in experiment [4] (setting [7]) it was -5%; in experiment [4] (setting [8]), 4%; in experiment [4] (at 50.0 µM) it was 32.6%. Besides, the growth inhibition is 8% in experiment [5] (setting [7]); 35% in experiment [5] (setting [8]); -4.25% in experiment [5] (at 50.0 µM); 2% in experiment [6] (setting [7]); 20% in experiment [6] (setting [8]); 1.25% in experiment [6] (at 50.0 µM).

As to `NNc1c(F)c(F)c(-c2c(F)c(F)c(NN)c(F)c2F)c(F)c1F`, the growth inhibition in experiment [1] (setting [7]) was 42%; in experiment [1] (setting [8]) it was 71% (active); in experiment [1] (at 50.0 µM), 87.6% (active); in experiment [2] (setting [7]), 38%; in experiment [2] (setting [8]), 68%; in experiment [2] (at 50.0 µM), 89.2% (active). In addition, the growth inhibition is 23% in experiment [3] (setting [7]); 98% (active) in experiment [3] (setting [8]); 91.5% (active) in experiment [3] (at 50.0 µM); 48% in experiment [4] (setting [7]); 99% (active) in experiment [4] (setting [8]); 89.8% (active) in experiment [4] (at 50.0 µM). Moreover, the growth inhibition in experiment [5] (setting [7]) was 43%; in experiment [5] (setting [8]), 98% (active); in experiment [5] (at 50.0 µM), 90.1% (active); in experiment [6] (setting [7]), 39%; in experiment [6] (setting [8]) it was 59%; in experiment [6] (at 50.0 µM), 86.8% (active).

With `CC(C)(C)c1ccc(C(C)(C)C)cc1`, the growth inhibition in experiment [1] (setting [7]) is 1%; in experiment [1] (setting [8]), 3%; in experiment [1] (at 50.0 µM) it was -10.7%; in experiment [2] (setting [7]) it was -5%; in experiment [2] (setting [8]), -4%; in experiment [2] (at 50.0 µM), 6.55%. Further, the growth inhibition in experiment [3] (setting [7]) was 1%; in experiment [3] (setting [8]) it was -9%; in experiment [3] (at 50.0 µM) it was -20.4%; in experiment [4] (setting [7]), 4%; in experiment [4] (setting [8]) it was -7%; in experiment [4] (at 50.0 µM), 50.8%. Also, the growth inhibition in experiment [5] (setting [7]) was 5%; in experiment [5] (setting [8]) it was 13%; in experiment [5] (at 50.0 µM) it was 3%; in experiment [6] (setting [7]) it was -2%; in experiment [6] (setting [8]), 1%; in experiment [6] (at 50.0 µM), 1.55%.

On to `CC1CCN(c2cc(-c3cc4ccccc4o3)oc(=O)c2C#N)CC1`, for which the growth inhibition in experiment [1] (setting [7]) was 7%; in experiment [1] (setting [8]) it was 1%; in experiment [1] (at 50.0 µM) it was 66.5%; in experiment [2] (setting [7]), 2%; in experiment [2] (setting [8]), 3%; in experiment [2] (at 50.0 µM) it was 56.7%. For the same compound, the growth inhibition was 3% in experiment [3] (setting [7]); 0% in experiment [3] (setting [8]); 68.5% in experiment [3] (at 50.0 µM); 7% in experiment [4] (setting [7]); -1% in experiment [4] (setting [8]); 33.1% in experiment [4] (at 50.0 µM). In addition, the growth inhibition in experiment [5] (setting [7]) is 2%; in experiment [5] (setting [8]), -1%; in experiment [5] (at 50.0 µM), 39.9%; in experiment [6] (setting [7]), -5%; in experiment [6] (setting [8]) it was 3%; in experiment [6] (at 50.0 µM), 74.7% (active).

For `O=C1c2cccc(O)c2C(=O)c2c(OC3OC(CO)C(O)C(O)C3O)cccc21` (stereo not given), the growth inhibition in experiment [1] (setting [7]) was 6%; in experiment [1] (setting [8]), 68%; in experiment [1] (at 50.0 µM), 76.8% (active); in experiment [2] (setting [7]), 10%; in experiment [2] (setting [8]) it was 48%; in experiment [2] (at 50.0 µM), 24.5%. In addition, the growth inhibition in experiment [3] (setting [7]) is 4%; in experiment [3] (setting [8]), 52%; in experiment [3] (at 50.0 µM) it was 78% (active); in experiment [4] (setting [7]) it was 16%; in experiment [4] (setting [8]), 59%; in experiment [4] (at 50.0 µM) it was 34.4%. Besides, the growth inhibition in experiment [5] (setting [7]) was 6%; in experiment [5] (setting [8]), 60%; in experiment [5] (at 50.0 µM) it was 74.8% (active); in experiment [6] (setting [7]), -7%; in experiment [6] (setting [8]), 62%; in experiment [6] (at 50.0 µM), 47.5%.

In the case of `COc1ccccc1C(=O)c1ccc2ccccc2c1`, the growth inhibition was -3% in experiment [1] (setting [7]); 71% (active) in experiment [1] (setting [8]); 47.2% in experiment [1] (at 50.0 µM); -10% in experiment [2] (setting [7]); 85% (active) in experiment [2] (setting [8]); 73% (active) in experiment [2] (at 50.0 µM). The growth inhibition is 0% in experiment [3] (setting [7]); 83% (active) in experiment [3] (setting [8]); 61.8% in experiment [3] (at 50.0 µM); -6% in experiment [4] (setting [7]); 9% in experiment [4] (setting [8]); -17.1% in experiment [4] (at 50.0 µM). For the same compound, the growth inhibition in experiment [5] (setting [7]) is 3%; in experiment [5] (setting [8]), 74% (active); in experiment [5] (at 50.0 µM) it was 83.6% (active); in experiment [6] (setting [7]), -15%; in experiment [6] (setting [8]), 55%; in experiment [6] (at 50.0 µM), 42.3%.

For `O=[N+]([O-])c1cc(NC(=S)SCc2ccccc2)ccc1Cl`, the growth inhibition in experiment [1] (setting [7]) is 92% (active); in experiment [1] (setting [8]), 98% (active); in experiment [1] (at 50.0 µM) it was 98.8% (active); in experiment [2] (setting [7]) it was 74% (active); in experiment [2] (setting [8]), 99% (active); in experiment [2] (at 50.0 µM), 99.3% (active). The growth inhibition in experiment [3] (setting [7]) was 92% (active); in experiment [3] (setting [8]), 99% (active); in experiment [3] (at 50.0 µM) it was 99.2% (active); in experiment [4] (setting [7]), 29%; in experiment [4] (setting [8]), 97% (active); in experiment [4] (at 50.0 µM), 99.1% (active). The growth inhibition in experiment [5] (setting [7]) was 8%; in experiment [5] (setting [8]), 97% (active); in experiment [5] (at 50.0 µM), 99.2% (active); in experiment [6] (setting [7]), 91% (active); in experiment [6] (setting [8]), 99% (active); in experiment [6] (at 50.0 µM), 99.2% (active).

Regarding `CCCCCCCCCCCCOC(=O)C[N+]1(C)CCCCC1`, the growth inhibition was 92% (active) in experiment [1] (setting [7]); 99% (active) in experiment [1] (setting [8]); 43.5% in experiment [1] (at 50.0 µM); 93% (active) in experiment [2] (setting [7]); 99% (active) in experiment [2] (setting [8]); 99.8% (active) in experiment [2] (at 50.0 µM). In addition, the growth inhibition in experiment [3] (setting [7]) was 99% (active); in experiment [3] (setting [8]), 99% (active); in experiment [3] (at 50.0 µM) it was 39.4%; in experiment [4] (setting [7]) it was 67%; in experiment [4] (setting [8]), 99% (active); in experiment [4] (at 50.0 µM), 98.5% (active). Moreover, the growth inhibition in experiment [5] (setting [7]) is 99% (active); in experiment [5] (setting [8]), 99% (active); in experiment [5] (at 50.0 µM), 99.7% (active); in experiment [6] (setting [7]), 33%; in experiment [6] (setting [8]), 99% (active); in experiment [6] (at 50.0 µM), 99.5% (active).

On to `CCS(=O)(=O)C(C(O)C(O)C(O)C(O)CO)S(=O)(=O)CC` (stereo not given), for which the growth inhibition in experiment [1] (setting [7]) is -3%; in experiment [1] (setting [8]), -6%; in experiment [1] (at 50.0 µM), 16.2%; in experiment [2] (setting [7]) it was -2%; in experiment [2] (setting [8]), -6%; in experiment [2] (at 50.0 µM) it was 8.95%. In addition, the growth inhibition was -2% in experiment [3] (setting [7]); -2% in experiment [3] (setting [8]); 7.25% in experiment [3] (at 50.0 µM); 0% in experiment [4] (setting [7]); -10% in experiment [4] (setting [8]); 43.5% in experiment [4] (at 50.0 µM). The growth inhibition in experiment [5] (setting [7]) is 0%; in experiment [5] (setting [8]), 4%; in experiment [5] (at 50.0 µM), -2%; in experiment [6] (setting [7]) it was -4%; in experiment [6] (setting [8]) it was -10%; in experiment [6] (at 50.0 µM) it was -7.05%.

Turning to `CC(=O)OCC1OC(n2cnc3c(Cl)nc(Cl)nc32)C(OC(C)=O)C1OC(C)=O` (stereo not given), the growth inhibition is 0% in experiment [1] (setting [7]); 0% in experiment [1] (setting [8]); 73.7% (active) in experiment [1] (at 50.0 µM); 1% in experiment [2] (setting [7]); 5% in experiment [2] (setting [8]); 54.1% in experiment [2] (at 50.0 µM). Besides, the growth inhibition in experiment [3] (setting [7]) is -1%; in experiment [3] (setting [8]) it was 7%; in experiment [3] (at 50.0 µM) it was 75.3% (active); in experiment [4] (setting [7]), 3%; in experiment [4] (setting [8]) it was 3%; in experiment [4] (at 50.0 µM) it was 72.6% (active). Also, the growth inhibition in experiment [5] (setting [7]) is 1%; in experiment [5] (setting [8]), -2%; in experiment [5] (at 50.0 µM), 70% (active); in experiment [6] (setting [7]), -1%; in experiment [6] (setting [8]) it was 0%; in experiment [6] (at 50.0 µM), 74.1% (active).
